Results taken from PubChem BioAssay AID686978 (National Center for Advancing Translational Sciences (NCATS), 2013).
Among all 420,000 compounds or so, about 64,000 (15%) were called active. Roughly 27% stayed inconclusive and do not appear here. Calls come from the whole dose curve; as a rule, active = well fitted inhibition curve with a large enough effect; inconclusive = small, poorly fitted or top-dose-only effect; inactive = flat fitted curve, though single readings scatter. Only a sample is shown. Entries that show only a call come without a potency.

Test: qHTS for Inhibitors of human tyrosyl-DNA phosphodiesterase 1 (TDP1): qHTS in cells in absence of CPT; note: nearly all actives have a fitted effect of over 55% in size
Settings: DT40 Tdp1-/- hTDP1 cells, no CPT, ATP luminescence, 48 h; activity change, negative = growth inhibition: at 46.2 µM (top of the series)
Procedure, shortened: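 DT40 Tdp1-/-;hTDP1 cells, no CPT (DMSO vehicle only), 400 cells/well; compounds pin-transferred; ≥48 hr, 37 °C; CellTiter-Glo 30 min RT dark, luminescence read.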
Potency is the fitted concentration of half-maximal effect.

| Compound | Potency |
| --- | --- |
| CCc1ccc(CN(C)C(C)C(=O)Nc2ccc(S(=O)(=O)N3CCCC3)cc2)cc1 (centres undefined) | 16.4 µM (active) |
| COc1ccc(CCN2CNc3c(c(=O)n(C)c(=O)n3C)C2)cc1OC | inactive |
| Clc1ccc(N/N=C/c2cccs2)nn1 | inactive |
| COc1ccccc1OCCOc1ccc(/C=N/n2cnnc2)cc1 | inactive |
| COC(=O)c1ccc(Cn2c(SCC(=O)N(C)c3ccccc3)nc3ccccc32)cc1 | 23.1 µM (active) |
| COc1ccc(N2CCN(CCNC(=O)CCN3C(=O)COc4ccccc43)CC2)cc1 | inactive |
| O=C(c1ccc2c(c1)N(Cc1ccc(F)cc1)C(=O)CS2)N1CCOCC1 | inactive |
| COc1cc(C(=O)N2C(=O)c3cccc(N)c3C2=O)cc(OC)c1OC | inactive |
| O=C(NCCOCc1ccc(Cl)cc1)c1ncn[nH]1 | inactive |
| CCOC(=O)c1ccc(N2C(=O)CC(N3CC(C)OC(C)C3)C2=O)cc1 (centres undefined) | inactive |
| O=C(Nc1ccc2oc(-c3ccc(O)c(Br)c3)nc2c1)c1cc2ccccc2o1 | inactive |
| CS(=O)(=O)n1nc(-c2ccco2)nc1N | inactive |
| CCN(CC)C(=O)c1ccc(O)c(OC)c1 | inactive |
| Cc1ccc(S(=O)(=O)NC2(C(F)(F)F)NC(=O)N(CCc3ccccc3)C2=O)cc1 (centres undefined) | inactive |
| O=C(NCc1ccccc1Cl)C1CCCN1S(=O)(=O)c1ccc(F)cc1 (centres undefined) | inactive |
| COC(=O)C[n+]1cccc2ccccc21 | inactive |
| CN(C)C(CNC(=O)c1ccc(S(=O)(=O)NCc2ccco2)cc1)c1ccccc1 (centres undefined) | inactive |
| CCOC(=O)C1CCN(c2csc3ccc(C)cc3c2=O)CC1 | inactive |
| Cc1ccc2nc(/C(C#N)=C/c3ccccc3F)[nH]c2c1 | 18.4 µM (active) |
| C=CCN(CC=C)S(=O)(=O)c1ccc(C(=O)Nc2sc3c(c2C(N)=O)CCCCC3)cc1 | 13 µM (active) |
| CN(CC(=O)NCc1ccc(Cl)cc1)S(=O)(=O)c1cccs1 | inactive |
| Cc1ccc(CNC(=O)C2CCCN2S(=O)(=O)c2ccc3c(c2)C(C)(C)C(=O)N3C)cc1 (centres undefined) | inactive |
| CN(C)/C=C/C(=O)c1cnc2sccn2c1=O | inactive |

| Compound | Potency |
| --- | --- |
| CC(=O)CCS(=O)(=O)c1ccc(C)c(C)c1 | 29.1 µM (active) |
| O=C(NC1CC1)C1CCCN(C(=O)NC2CCCCC2)C1 (centres undefined) | inactive |
| Cc1nnc(SCC(=O)NCc2ccccc2)s1 | inactive |
| O=C(CN(CC1CCCO1)C(=O)CNS(=O)(=O)c1ccccc1)NCc1ccccc1 (centres undefined) | inactive |
| CCCc1ccc(OCCNC(=O)c2ccco2)cc1 | inactive |
| COc1ccc(S(=O)(=O)NC2(C(F)(F)F)N=C3SCCN3C2=O)cc1 (centres undefined) | inactive |
| COc1ccc(NC(=O)c2cccc(Cl)c2)c[n+]1[O-] | inactive |
| CCOCCCNC(=S)N1CCC(NC(=O)C2CCCCC2)CC1 | inactive |
| Cc1ccc(N(CC(=O)NCC2CCCO2)C(=O)CNS(=O)(=O)c2ccc(Cl)cc2)cc1 (centres undefined) | inactive |
| COc1ccccc1NC(=O)CSc1nnc(C)n1CC1CCCO1 (centres undefined) | inactive |
| Cc1nn(C)cc1C(=O)Nc1ccccc1Br | inactive |
| COc1ccc(S(=O)(=O)Nc2ccc3cn[nH]c3c2)cc1[N+](=O)[O-] | inactive |
| Cc1ccn(-c2cccc(-n3ccc(C)n3)n2)n1 | inactive |
| COc1ccc2ncc3c(-c4ccc(C)c(C)c4)nn(CC(=O)NC4CCCC4)c3c2c1 | 6.51 µM (active) |
| Oc1ccccc1/C=N/n1c(-c2cccs2)n[nH]c1=S | inactive |
| COc1cccc2c1CCC(NC(C)=O)C2=O (centres undefined) | inactive |
| COc1cc(OC)cc(C(=O)Nc2nnc(SCC(=O)NCC3CCCO3)s2)c1 (centres undefined) | inactive |
| Cc1ccc(NC(=S)NC(=O)c2ccc(-c3ccccc3)cc2)cc1 | 4.61 µM (active) |
| COc1ccc2oc(C(=O)NCC(Cc3ccccc3)N(C)C)c(C)c2c1 (centres undefined) | inactive |
| Cc1cccc(NC(=O)CSCC(=O)Nc2nnc(C3CC3)s2)c1 | inactive |
| CSCCC(Nc1nc2ccccc2s1)C(=O)O (centres undefined) | inactive |
| Cc1nnc(NC(=O)c2ccc3nccnc3c2)s1 | inactive |
| COc1ccc(C(=O)Nc2c(Cl)cc(Cl)cc2C(=O)N2CCC(C)CC2)cc1 | inactive |

| Compound | Potency |
| --- | --- |
| COc1ccc(Nc2ncnc3ccc(Br)cc23)c(OC)c1 | inactive |
| CC(C)c1ccc(/C=C/C(=O)NCCCN2CCOCC2)cc1 | 20.6 µM (active) |
| Cn1ccs/c1=N\S(=O)(=O)c1ccc(C(C)(C)C)cc1 | inactive |
| COc1ccc(S(=O)(=O)N2CCN(c3cnccn3)CC2)cc1 | inactive |
| CCCCSc1nnc2c(n1)OC=Nc1ccccc1-2 | inactive |
| O=C(CN1CCN(c2nc(-c3ccccc3)cs2)CC1)NCc1ccc2c(c1)OCO2 | inactive |
| O=C(NCc1ccc2c(c1)OCO2)c1cc(F)c(F)cc1Cl | inactive |
| Cc1cc(-c2n[nH]c(=S)n2/N=C/C(Br)=C/c2ccccc2)n[nH]1 | 2.06 µM (active) |
| COc1ccc(OC)c(-c2csc(NC(=O)C3=NNC(=O)CC3)n2)c1 | 13 µM (active) |
| Cn1c(=O)c2sccc2n2c(CCC(=O)NCc3ccccc3Cl)nnc12 | inactive |
| Cc1nc2scc(-c3cccs3)c2c(=O)n1N | inactive |
| CCOC(=O)c1nnn2c1nc(N1CCN(c3ccccc3)CC1)c1ccccc12 | 14.6 µM (active) |
| O=C1[C@@H]2C(c3cccnc3)=NO[C@@H]2C(=O)N1c1ccc(Cl)cc1Cl | inactive |
| CC(Oc1cccc(Cl)c1)C(=O)Nc1ccc(S(=O)(=O)Nc2ncccn2)cc1 (centres undefined) | inactive |
| CC(=O)C1=CCC(c2ccccc2)N(S(=O)(=O)c2ccc(C)cc2)C1 (centres undefined) | 23.1 µM (active) |
| NS(=O)(=O)c1ccc(NC2=CC(c3ccc(F)cc3)N(c3ccc(S(N)(=O)=O)cc3)C2=O)cc1 (centres undefined) | inactive |
| COc1ccccc1-c1cc(C(F)(F)F)nc(S(=O)(=O)CCCC(=O)Nc2cc(C)ccc2O)n1 | inactive |
| CCOC(=O)Cn1c(-c2cccnc2Cl)nc2ccccc21 | inactive |
| Cc1ccc(Nc2nc(N)nc(CN3CCN(Cc4ccccc4)CC3)n2)cc1Cl | 16.4 µM (active) |
| Cc1ccc(N=C2NC(=O)c3cccc([N+](=O)[O-])c32)cc1 | inactive |
| Nc1cc(=O)n(Cc2ccccc2)c(=O)n1Cc1ccccc1 | inactive |
| Cc1ccc(O)c(CCc2ccccc2)n1 | inactive |
| COc1cc(-c2n[nH]c(=S)n2Cc2ccccc2)cc(OC)c1OC | inactive |
